In PubChem BioAssay (NCATS):
Results filed as inconclusive are left out. Entries that show only a call come without a potency. Active and inactive are the calls of the source. The call rests on the fitted dose curve; in most records, active means well fitted curve in the direction sought with a large enough effect; inconclusive means small, poorly fitted or top-dose-only effect, or another doubt; inactive means no such curve, though single readings can be large; an effect the other way counts as inactive or inconclusive.

Target: Luciferin 4-monooxygenase (Photinus pyralis) (UniProt P08659)
Assay: Primary firefly luciferase (FLuc) qHTS assay for identification of artifact compounds. (AID 1845220); further: nearly all actives have a fitted effect of over 60% in size
Details: purified firefly luciferase, luminescence, 5 min; series mostly up to 54.1 µM
In short: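 qHTS, 15 min compound preincubation with substrate (10 uM luciferin, 10 uM ATP) at RT, then 10 nM FLuc; 5 min; luminescence; % inhibition vs no-enzyme/DMSO controls, 4-parameter Hill fit.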

| Compound | Potency |
| --- | --- |
| C=CC(=O)Nc1ccc2ncnc(Nc3cccc(Br)c3)c2c1 | inactive |
| O=C(NCCCc1ccccc1)c1cccc(-c2cc(O)c3ncccc3c2)c1 | inactive |
| CCNC(=O)C#Cc1ccc2c(C(=Nc3ccc(CN(C)C)cc3)c3ccccc3)c(O)[nH]c2c1 | inactive |
| COc1ccccc1OCCNCC(O)CCOc1cccc2[nH]c3ccccc3c12 (stereo not given) | inactive |
| Cc1nnc(C[C@@H]2C=C(c3ccc(Cl)cc3)c3ccccc3-n3c(C)nnc32)o1 | inactive |
| COc1ccc(CCc2nc3c(C)c(-c4c(C)noc4C)c(C)cc3n2CCN2CCOCC2)cc1 | inactive |
| C[C@]12CC[C@@H]3c4ccc(O)c(O)c4CC[C@H]3[C@@H]1CCC2=O | inactive |
| CC12CCC3C1C(c1c(cc(O)c(C(=O)c4ccccc4)c1O)O2)C3(C)C (stereo not given) | inactive |
| C=C1C(=O)OC2/C=C(/C)C3=CC(=O)C(C)(CC(OC(=O)/C(C)=C/COC(C)=O)C12)O3 (stereo not given) | inactive |
| Cc1c[nH]c2ncnc(N3CCC(CN)(C(=O)Nc4cccc(OC(=O)N(C)C)c4)CC3)c12 | inactive |
| C=C1C(OC2OC(CO)C(O)C(O)C2O)CC2C(C)(C)C(O)CCC2(C)C1CC/C(C)=C\COC(=O)CC(=O)O (stereo not given) | inactive |
| CC(=O)OC/C(=C/C(=O)O)CC[C@@H]1C(C=O)=CC[C@@H]2C(C)(C)CCC[C@@]12C | inactive |
| Cc1sc2c(c1C)C(c1ccc(Cl)cc1)=N[C@H](CC(=O)NCCCCNC(=O)COc1cccc3c1C(=O)N([C@H]1CCC(=O)NC1=O)C3=O)c1nnc(C)n1-2 | inactive |
| CC(C)(O)C(=O)N1CCN(c2ccc(C(F)(F)F)c(C3=C(c4c[nH]c5ccccc45)C(=O)NC3=O)c2)CC1 | inactive |
| CCOC(=O)c1cnc2ccc(-c3cncc(NS(=O)(=O)c4ccccc4)c3)cn12 | inactive |
| Fc1ccc2c(CCNCc3cccc(OCC(F)(F)C(F)F)c3)c[nH]c2c1 | inactive |
| CC(C)c1cc2c(N3CCN(C4=NCC(C)(C)S4)CC3)ncnc2s1 | inactive |
| Clc1ccc(Cn2c(Cc3ccccc3)nc3ccccc32)cc1 | inactive |
| O=C(NCCCNc1nc(Nc2cccc(CN3CCOCC3)c2)ncc1C1CC1)C1CCC1 | inactive |

| Compound | Potency |
| --- | --- |
| Cc1c(OCc2cccc(-c3ccc(C(=O)O)cc3)c2)cc2c(c1C)C(=O)C(C1CCCC1)C2 (stereo not given) | inactive |
| N#Cc1ccc(COC[C@H]2O[C@@H](n3c(NCc4ccc(Cl)c(Cl)c4)nc4c(N)ncnc43)[C@H](O)[C@@H]2O)cc1 | inactive |
| O=C(c1ccccc1)c1c(O)cc(O)cc1O[C@@H]1O[C@H](CO)[C@@H](O)[C@H](O)[C@H]1O | inactive |
| CCOC(=O)N1CCC(CN(Cc2ccc(Cl)cc2)Cc2ccc([N+](=O)[O-])s2)C1 (stereo not given) | inactive |
| C=CC(=O)Nc1cccc(Nc2nc(Nc3ccc(OCCOC)cc3)ncc2F)c1 | inactive |
| Nc1ncnc2c1c(-c1ccc(Oc3ccccc3)cc1)nn2[C@@H]1CCCNC1 | inactive |
| CCC(=C(c1ccc(OCCN2CCCC2)cc1)c1ccc(OCCN2CCCC2)cc1)c1ccccc1 | inactive |
| Cc1[nH]c(/C=C2\C(=O)Nc3ccc(S(=O)(=O)N(C)c4cccc(Cl)c4)cc32)c(C)c1C(=O)N1CCN(C)CC1 | inactive |
| COc1c2c(c(C)c3c1C(=O)OC3)O[C@@]1(C)C[C@@H](OC(C)=O)[C@]34O[C@](OC)(CC[C@]3(C)[C@H]1C2)OC4(C)C | inactive |
| COc1ccc(NC(=O)c2ccc(-c3ccc(C(=N)N)cc3C)cc2)cc1N1CCN(C)CC1 | inactive |
| COc1ccc(CCN(C)CCCOc2nsc(-c3ccccc3)n2)cc1OC | inactive |
| CC1(C)CC[C@]2(C(=O)O[C@@H]3O[C@H](CO)[C@@H](O)[C@H](O)[C@H]3O)CC[C@]3(C)C(=CCC4[C@@]5(C)CC[C@H](O[C@@H]6O[C@H](C(=O)O)[C@H](O)[C@H](O)[C@H]6O)C(C)(C)C5CC[C@]43C)[C@@H]2C1 (stereo not given in full) | inactive |
| Cc1cc(NC(=O)c2cccc(NC(=O)/C=C/CN(C)C)c2)ccc1Nc1nccc(-c2cccnc2)n1 | inactive |
| CC(C)(O)c1ccc2c(c1)ncn2-c1cccc(-c2ccccc2C#N)c1 | inactive |
| O=S1(=O)CCN(Cc2cc(NCC3CCOCC3)c3[nH]c(-c4ccccc4)cc3c2)CC1 | inactive |
| CCC(=O)N1CCOc2c(cc(-c3ccc(OC)c(OC)c3)cc2OC[C@H]2CCCN(C)C2)C1 | inactive |
| CN(C)CC1CCn2c(c(C3=C(c4cn(C)c5ccccc45)C(=O)NC3=O)c3ccccc32)C1 (stereo not given) | inactive |
| COC(=O)CC1OC(C)C2=C(O)c3c(O)cccc3C(=O)C23OC13 (stereo not given) | inactive |
| COc1cc2ncnc(Nc3cccc(I)c3)c2cc1OC | inactive |

Tested on: not listed separately
Assay: Primary fluorescence-based thiol-reactive (MSTI) qHTS assay for identification of artifact compounds. (AID 1845221); further: nearly all actives have a fitted effect of over 65% in size; further: potency means the concentration at half of the fitted maximal effect
Details: MSTI thiol-reactivity probe, 1 h; series mostly up to 53.8 µM
In short: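 In PBS pH 7.4 with 2% DMSO, each compound met 4 uM MSTI for one hour at ambient temperature, shielded from light, before fluorescence detection.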

| Compound | Potency |
| --- | --- |
| C=CC(=O)Nc1ccc2ncnc(Nc3cccc(Br)c3)c2c1 | inactive |
| O=C(NCCCc1ccccc1)c1cccc(-c2cc(O)c3ncccc3c2)c1 | inactive |
| CCNC(=O)C#Cc1ccc2c(C(=Nc3ccc(CN(C)C)cc3)c3ccccc3)c(O)[nH]c2c1 | inactive |
| COc1ccccc1OCCNCC(O)CCOc1cccc2[nH]c3ccccc3c12 (stereo not given) | inactive |
| Cc1nnc(C[C@@H]2C=C(c3ccc(Cl)cc3)c3ccccc3-n3c(C)nnc32)o1 | inactive |
| COc1ccc(CCc2nc3c(C)c(-c4c(C)noc4C)c(C)cc3n2CCN2CCOCC2)cc1 | inactive |
| C[C@]12CC[C@@H]3c4ccc(O)c(O)c4CC[C@H]3[C@@H]1CCC2=O | 0.947 µM (active) |
| CC12CCC3C1C(c1c(cc(O)c(C(=O)c4ccccc4)c1O)O2)C3(C)C (stereo not given) | inactive |
| C=C1C(=O)OC2/C=C(/C)C3=CC(=O)C(C)(CC(OC(=O)/C(C)=C/COC(C)=O)C12)O3 (stereo not given) | 4.12 µM (active) |
| Cc1c[nH]c2ncnc(N3CCC(CN)(C(=O)Nc4cccc(OC(=O)N(C)C)c4)CC3)c12 | inactive |
| C=C1C(OC2OC(CO)C(O)C(O)C2O)CC2C(C)(C)C(O)CCC2(C)C1CC/C(C)=C\COC(=O)CC(=O)O (stereo not given) | inactive |
| CC(=O)OC/C(=C/C(=O)O)CC[C@@H]1C(C=O)=CC[C@@H]2C(C)(C)CCC[C@@]12C | inactive |
| Cc1sc2c(c1C)C(c1ccc(Cl)cc1)=N[C@H](CC(=O)NCCCCNC(=O)COc1cccc3c1C(=O)N([C@H]1CCC(=O)NC1=O)C3=O)c1nnc(C)n1-2 | inactive |
| CC(C)(O)C(=O)N1CCN(c2ccc(C(F)(F)F)c(C3=C(c4c[nH]c5ccccc45)C(=O)NC3=O)c2)CC1 | 3.36 µM (active) |
| CCOC(=O)c1cnc2ccc(-c3cncc(NS(=O)(=O)c4ccccc4)c3)cn12 | inactive |
| Fc1ccc2c(CCNCc3cccc(OCC(F)(F)C(F)F)c3)c[nH]c2c1 | inactive |
| CC(C)c1cc2c(N3CCN(C4=NCC(C)(C)S4)CC3)ncnc2s1 | inactive |
| Clc1ccc(Cn2c(Cc3ccccc3)nc3ccccc32)cc1 | inactive |
| O=C(NCCCNc1nc(Nc2cccc(CN3CCOCC3)c2)ncc1C1CC1)C1CCC1 | inactive |

| Compound | Potency |
| --- | --- |
| Cc1c(OCc2cccc(-c3ccc(C(=O)O)cc3)c2)cc2c(c1C)C(=O)C(C1CCCC1)C2 (stereo not given) | inactive |
| N#Cc1ccc(COC[C@H]2O[C@@H](n3c(NCc4ccc(Cl)c(Cl)c4)nc4c(N)ncnc43)[C@H](O)[C@@H]2O)cc1 | inactive |
| O=C(c1ccccc1)c1c(O)cc(O)cc1O[C@@H]1O[C@H](CO)[C@@H](O)[C@H](O)[C@H]1O | 13.1 µM (active) |
| CCOC(=O)N1CCC(CN(Cc2ccc(Cl)cc2)Cc2ccc([N+](=O)[O-])s2)C1 (stereo not given) | 13.4 µM (active) |
| C=CC(=O)Nc1cccc(Nc2nc(Nc3ccc(OCCOC)cc3)ncc2F)c1 | 4.74 µM (active) |
| Nc1ncnc2c1c(-c1ccc(Oc3ccccc3)cc1)nn2[C@@H]1CCCNC1 | inactive |
| CCC(=C(c1ccc(OCCN2CCCC2)cc1)c1ccc(OCCN2CCCC2)cc1)c1ccccc1 | inactive |
| COc1c2c(c(C)c3c1C(=O)OC3)O[C@@]1(C)C[C@@H](OC(C)=O)[C@]34O[C@](OC)(CC[C@]3(C)[C@H]1C2)OC4(C)C | inactive |
| COc1ccc(NC(=O)c2ccc(-c3ccc(C(=N)N)cc3C)cc2)cc1N1CCN(C)CC1 | inactive |
| COc1ccc(CCN(C)CCCOc2nsc(-c3ccccc3)n2)cc1OC | inactive |
| CC1(C)CC[C@]2(C(=O)O[C@@H]3O[C@H](CO)[C@@H](O)[C@H](O)[C@H]3O)CC[C@]3(C)C(=CCC4[C@@]5(C)CC[C@H](O[C@@H]6O[C@H](C(=O)O)[C@H](O)[C@H](O)[C@H]6O)C(C)(C)C5CC[C@]43C)[C@@H]2C1 (stereo not given in full) | inactive |
| Cc1cc(NC(=O)c2cccc(NC(=O)/C=C/CN(C)C)c2)ccc1Nc1nccc(-c2cccnc2)n1 | inactive |
| CC(C)(O)c1ccc2c(c1)ncn2-c1cccc(-c2ccccc2C#N)c1 | inactive |
| O=S1(=O)CCN(Cc2cc(NCC3CCOCC3)c3[nH]c(-c4ccccc4)cc3c2)CC1 | 1.19 µM (active) |
| CCC(=O)N1CCOc2c(cc(-c3ccc(OC)c(OC)c3)cc2OC[C@H]2CCCN(C)C2)C1 | inactive |
| CN(C)CC1CCn2c(c(C3=C(c4cn(C)c5ccccc45)C(=O)NC3=O)c3ccccc32)C1 (stereo not given) | inactive |
| COC(=O)CC1OC(C)C2=C(O)c3c(O)cccc3C(=O)C23OC13 (stereo not given) | 3.29 µM (active) |
| COc1cc2ncnc(Nc3cccc(I)c3)c2cc1OC | inactive |
